The source of these data is ChEMBL document CHEMBL1157539, “Thousands of chemical starting points for antimalarial lead identification” (Nature, 2010).

Assay type in all cases: functional
Assay [1] relates to Plasmodium falciparum. Put plainly: GSK_TCMDC: Inhibition of Plasmodium falciparum 3D7 in whole red blood cells, using parasite LDH activity as an index of growth. Test compounds present at 2uM.
The test system of assay [2] is Plasmodium falciparum. Put plainly: GSK_TCMDC: Inhibition of Plasmodium falciparum Dd2 in whole red blood cells, using parasite LDH activity as an index of growth. Test compounds present at 2uM.
The next assay has as its system HepG2. Put plainly: GSK_TCMDC: Percent inhibition of human HepG2 cell line. Test compounds present at 10uM.

What is called Inhibition is the change of the read-out against control, counted positive when it falls. For `COc1cc(OC)c(OC)cc1CN1CCC2(CC1)CN(Cc1ccc(Cl)c(Cl)c1)C(=O)O2`, the values for the Inhibition in the assay with Plasmodium falciparum [1], in the assay with Plasmodium falciparum [2] and in the assay with HepG2 were 90%, 94% and 8%, respectively.

For `COCCCNc1sc(S(=O)(=O)c2ccccc2)nc1S(=O)(=O)c1ccc(Cl)cc1`, the Inhibition is 95% with Plasmodium falciparum [1], 87% in the assay with Plasmodium falciparum [2] and 0% with HepG2.

For the compound `CN1CCC(NCc2ccc(-c3ccc(C(F)(F)F)cc3)cc2)CC1`, the Inhibition in the assay on Plasmodium falciparum [1] amounted to 99%; with Plasmodium falciparum [2] it was 71%; in the assay on HepG2 it was 54%.

For the compound `Cc1cc(-c2ccc3c(c2)CCN(CCCOc2ccc4c(c2)CCN4C(=O)/C=C/c2ccccc2Cl)CC3)no1`, the values for the Inhibition with Plasmodium falciparum [1], with Plasmodium falciparum [2] and in the assay on HepG2 were 88%, 50% and 52%, respectively.

As to `CN1CCN(CC(=O)Nc2cccc(-c3cccc(-c4nc5cc(C(F)(F)F)ccc5[nH]4)c3)c2)CC1`, the Inhibition is on record as 100% in the assay with Plasmodium falciparum [1], 98% in the assay on Plasmodium falciparum [2] and 26% with HepG2.

In the case of `CC(Nc1nc(Nc2ccc(F)cc2)nc(SCC(N)=O)n1)c1ccccc1` (stereo not drawn), the Inhibition was found to be 90% in the assay on Plasmodium falciparum [1], 87% with Plasmodium falciparum [2] and 14% in the assay with HepG2.

As for `O=C(/C=C/c1ccc(Cl)c(Cl)c1)NCC(CCCN1CCC(c2c[nH]c3ccccc23)CC1)c1ccccc1` (stereo not drawn), the Inhibition in the assay on Plasmodium falciparum [1] came to 100%; in the assay on Plasmodium falciparum [2], 46%; with HepG2, 98%.

Consider `COc1ccc(C2SCC(=O)N2CCc2ccc(OC)c(OC)c2)cc1` (stereo not drawn), for which the results for the Inhibition in the assay on Plasmodium falciparum [1], with Plasmodium falciparum [2] and in the assay with HepG2 were 96%, 2% and 19%, respectively.

`C=C[C@H]1CN(CCCCCCC)CC[C@H]1CCNc1ccnc2ccc(OC)cc12`: the figures for the Inhibition with Plasmodium falciparum [1], in the assay on Plasmodium falciparum [2] and in the assay with HepG2 were 95%, 81% and 99%, respectively.

Turning to `O=[N+]([O-])c1ccc(-c2ccc(C=NNc3nc(Nc4ccccc4)nc(Nc4ccccc4)n3)o2)cc1`, the Inhibition in the assay on Plasmodium falciparum [1] came out at 91%; with Plasmodium falciparum [2] it was 12%; with HepG2 it was 0%.

Regarding `Cc1ccc(C2CCN(CCCCNC(=O)c3ccc(-c4ccc(C(F)(F)F)cc4)cc3)CC2)c(O)c1`, the Inhibition in the assay on Plasmodium falciparum [1] came to 100%; in the assay on Plasmodium falciparum [2], 49%; with HepG2 it was 92%.

As to `COc1cc2nc(N3CCN(c4cc(C)ccc4C)CC3)nc(N)c2cc1OC.Cl`, the values for the Inhibition with Plasmodium falciparum [1], in the assay with Plasmodium falciparum [2] and in the assay on HepG2 were 98%, 12% and 66%, respectively.

For the compound `CCCCCOc1ccc(/N=C2\C=C(O)C(=O)c3ccccc32)cc1`, the Inhibition turned out to be 99% in the assay with Plasmodium falciparum [1], 96% in the assay on Plasmodium falciparum [2] and 10% in the assay on HepG2.

`COc1ccccc1C(C)NCC(=O)Nc1ccccc1Sc1ccccc1` (stereo not drawn): the Inhibition in the assay with Plasmodium falciparum [1] was 89%; in the assay on Plasmodium falciparum [2], 7%; in the assay on HepG2, 0%.

Take `COc1ccc2nccc(N3CCC(NCCNS(=O)(=O)c4ccc5c(c4)NC(=O)CS5)C3)c2n1.Cl` (stereo not drawn): the figures for the Inhibition with Plasmodium falciparum [1], in the assay with Plasmodium falciparum [2] and in the assay on HepG2 were 97%, 18% and 12%, respectively.

Turning to `O=C(Nc1cccc(-c2csc(-c3nc4ccccc4[nH]3)c2)c1)c1cccnc1`, the Inhibition was determined as 98% in the assay on Plasmodium falciparum [1], 45% with Plasmodium falciparum [2] and 18% in the assay on HepG2.

As for `O=C(/C=C/c1ccc(Cl)c(Cl)c1)NCCCCCN1CCC(CCNC(=O)/C=C/c2ccccc2F)CC1`, the Inhibition was 94% in the assay on Plasmodium falciparum [1], 1% in the assay with Plasmodium falciparum [2] and 47% with HepG2.

Consider `COc1cc(C(=O)N2CCOC(CCN3CCC(c4ccc(Cl)cc4)CC3)(c3ccc(Cl)c(Cl)c3)C2)cc(OC)c1OC` (stereo not drawn), for which the Inhibition with Plasmodium falciparum [1] was found to be 91%; in the assay with Plasmodium falciparum [2], 80%; in the assay on HepG2, 44%.

For `O=C(Nc1cccc(-c2cccc(-c3nc4cc(C(F)(F)F)ccc4[nH]3)c2)c1)c1ccoc1`, the values for the Inhibition in the assay with Plasmodium falciparum [1], in the assay on Plasmodium falciparum [2] and in the assay with HepG2 were 99%, 61% and 32%, respectively.

On to `CC(C)(C)c1ccc(NC(=O)c2ccc(CN3CCCN(Cc4ccc(F)cc4)CC3)cc2)cc1.O=C(O)C(F)(F)F`, for which the Inhibition is 87% with Plasmodium falciparum [1], 7% in the assay on Plasmodium falciparum [2] and 55% with HepG2.

For `Br.COc1cc(OCCCCCCON2C(=N)N=C(N)NC2(C)C)cc(OC)c1OC`, the Inhibition was 94% in the assay on Plasmodium falciparum [1], 93% in the assay on Plasmodium falciparum [2] and 41% with HepG2.

`COc1cc(CNC2Cc3ccccc3C2)ccc1Oc1ccc2nc[nH]c2c1.O=C(O)C(F)(F)F`: the figures for the Inhibition in the assay on Plasmodium falciparum [1], with Plasmodium falciparum [2] and in the assay with HepG2 were 98%, 50% and 30%, respectively.

In the case of `CN(C)CCN(C)Cc1cccc(-c2ccc3c(Nc4cc(O)c(Cl)cc4F)ccnc3c2)c1`, the results for the Inhibition in the assay with Plasmodium falciparum [1], in the assay with Plasmodium falciparum [2] and with HepG2 were 100%, 70% and 14%, respectively.

Take `COc1cc(NC(=O)NC(CCN2CCC3(CCc4ccccc43)CC2)c2ccc(Cl)c(Cl)c2)cc(OC)c1OC` (stereo not drawn): the Inhibition in the assay with Plasmodium falciparum [1] is reported as 90%; in the assay with Plasmodium falciparum [2], 66%; in the assay on HepG2, 66%.

With `O=C(CSc1nnc(O)n1Cc1ccccc1)Nc1ccccc1-c1ccccc1`, the results for the Inhibition with Plasmodium falciparum [1], in the assay on Plasmodium falciparum [2] and in the assay on HepG2 were 89%, 36% and 0%, respectively.

For the compound `O=C(/C=C/c1cccc(C(F)(F)F)c1)NCCCCCN1CCC(c2c[nH]c3ccccc23)CC1`, the results for the Inhibition in the assay with Plasmodium falciparum [1], in the assay with Plasmodium falciparum [2] and in the assay with HepG2 were 90%, 14% and 70%, respectively.

Consider `COc1ccc(/C=C/C(=O)Nc2ccc(-c3ccncc3)cc2)cc1CCCN(C)C.O=C(O)/C=C\C(=O)O`, for which the Inhibition in the assay with Plasmodium falciparum [1] is given as 100%; in the assay on Plasmodium falciparum [2], 86%; in the assay on HepG2 it was 3%.

Take `Cc1c(C2CCN(CCCCNC(=O)c3ccc(-c4ccc(C#N)cc4)cc3)CC2)c2ccccc2n1CCO`: the Inhibition worked out at 96% in the assay on Plasmodium falciparum [1], 99% with Plasmodium falciparum [2] and 28% with HepG2.

Turning to `Cc1cc(-c2ccc3c(c2)CCN(CCC2CCC(NC(=O)/C=C/c4cccc(Cl)c4)CC2)CC3)on1.Cl` (stereo not drawn), the figures for the Inhibition in the assay with Plasmodium falciparum [1], in the assay with Plasmodium falciparum [2] and in the assay on HepG2 were 100%, 49% and 16%, respectively.

Regarding `COc1ccc2nccc([C@@H](O)CN3CCC(NC(=O)Cc4cccc5c(Br)cccc45)CC3)c2c1`, the Inhibition with Plasmodium falciparum [1] turned out to be 99%; with Plasmodium falciparum [2], 34%; with HepG2 it was 15%.

For `Cc1nc(-c2ccc(-c3ccc(C(=O)Nc4ccc(Cl)c(N5CCN(C)CC5)c4)cc3)c(C)c2)no1`, the Inhibition with Plasmodium falciparum [1] is 100%; with Plasmodium falciparum [2], 47%; in the assay with HepG2 it was 23%.
